Compounds with a hit are over-represented: about 2.3% of the library has one in this group of screens.
CHT block: inhibitors of human choline transporter CHT | Q9GZV3 | CHT-expressing cells, membrane potential dye, choline response; stronger effect = lower value | B-score at 10 µM | 310,000 tested, 0.86% active | AID 488975;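 active = B-score over 3 SD under the library average, and starting fluorescence ratio not unusually high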;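 note: choline stimulus applied at its EC90 after an EC20 pre-addition; B-score computed on integrated fluorescence ratio after choline addition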
Target sequence (Q9GZV3 whole entry, looked up): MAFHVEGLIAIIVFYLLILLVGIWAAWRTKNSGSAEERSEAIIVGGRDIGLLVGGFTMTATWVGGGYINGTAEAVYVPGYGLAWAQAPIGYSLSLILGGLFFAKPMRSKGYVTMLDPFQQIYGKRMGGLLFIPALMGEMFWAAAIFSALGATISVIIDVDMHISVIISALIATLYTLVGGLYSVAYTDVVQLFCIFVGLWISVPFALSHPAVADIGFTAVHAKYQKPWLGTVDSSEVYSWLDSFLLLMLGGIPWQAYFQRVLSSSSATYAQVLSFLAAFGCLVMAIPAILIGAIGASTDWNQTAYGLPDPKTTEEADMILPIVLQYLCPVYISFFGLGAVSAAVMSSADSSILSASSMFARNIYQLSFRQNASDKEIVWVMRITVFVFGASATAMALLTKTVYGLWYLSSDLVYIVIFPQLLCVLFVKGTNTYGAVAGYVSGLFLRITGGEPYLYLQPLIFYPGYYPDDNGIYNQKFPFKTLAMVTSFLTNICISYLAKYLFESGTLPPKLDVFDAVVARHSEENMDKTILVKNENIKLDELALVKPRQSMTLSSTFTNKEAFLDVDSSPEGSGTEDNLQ
ANO1 activ: activators or potentiators of mouse TMEM16A chloride channel | AID 623877 | 340,000 tested, 0.3% active | HEK293 TMEM16A/YFP-H148Q/I152L, iodide quench fluorescence; stronger effect = lower value | B-score at 10 µM | Q8BHY3;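 active = fluorescence-ratio B-score plate-corrected deviation score at least 3 library SD below zero, with starting fluorescence score within 5 deviations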;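 note: channel opened by trigger with iodide after compound preincubation; score built on the fluorescence ratio of max minus min over baseline; more negative score means more quench and so TMEM16A activation or potentiation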
TMEM16A inh: mouse TMEM16A channel inhibition, primary screen | HEK293 TMEM16A/YFP iodide influx fluorescence, ionomycin | normalized B-score (activity score, 25-100; higher = stronger inhibition) at 10 µM | 310,000 tested, 1.2% active;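 active = ratio plate-corrected score three or more library SD toward inhibition, starting fluorescence score within five deviations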;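 note: score derived from kinetic fluorescence span divided by baseline fluorescence per well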
CHT allo act: human CHT allosteric activation; B-score at 10 µM; Q9GZV3; CHT-expressing cells, membrane potential dye, choline EC20; stronger effect = higher value; LV-AA mutant CHT in HEK293 cells; 310,000 tested, 0.49% active; AID 488977;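 active = initial fluorescence not abnormally high and integrated response B-score, plate-corrected, over 3 SD above library mean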
CHT block conf: human CHT inhibition, confirmatory screen. AID 493221. 2,400 tested, 70% active. CHT-expressing cells, choline membrane potential dye; LV-to-AA substituted CHT, HEK293 cells. CHT activity remaining % of control (stronger effect = lower value), % at 10 µM. shares compounds with CHT block;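 active = choline transporter activity left, mean of duplicates at 10 µM, below buffer-only control mean minus 3 SD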;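 note: depolarization triggered by choline at its EC90 following an EC20 pre-addition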
HEK293 CHT ctr: CHT inhibitor counter-screen hit in parental HEK293 cells; membrane potential dye, choline response; active = decrease or increase beyond buffer ±3SD; shares compounds with CHT block; AID 493222; membrane potential ratio readout (active if shifted either direction beyond buffer ±3SD; no single direction) at 10 µM; 2,400 tested, 4% active;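 note: parental cells lack the transporter so any hit is non-specific; ratio is peak minus trough fluorescence over baseline after EC90 choline challenge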
Hits are given with their value.

`Cc1ccc2c(c1)C1(C(=O)N2C)N2CC3(C)CN1CC(C)(C2)C3=O` (configuration not stated) gave CHT block inactive, ANO1 activ inactive, TMEM16A inh inactive and CHT allo act inactive.
Screening O=C(O)CSc1cc(C(=O)c2ccccc2O)cn2c(=O)c3c(-c4ccccc4)csc3nc12 returned CHT block -7, ANO1 activ inactive, TMEM16A inh inactive, CHT allo act inactive, CHT block conf 30% and HEK293 CHT ctr inactive.
For O=C1N(c2ccccc2C(F)(F)F)O[C@]1(c1ccccc1)C1CCCC1 the results were ANO1 activ inactive.
`COC(=O)c1[nH]c2cc(OC)c(OC)cc2c1NC(=O)CN1C[C@H]2C[C@@H](C1)c1cccc(=O)n1C2` gave ANO1 activ inactive.
For Cc1ccc(Cn2c(=N)n(CC(O)COc3ccccc3)c3ccccc32)cc1 (configuration not stated) the results were CHT block -8.2, ANO1 activ inactive, TMEM16A inh inactive, CHT allo act inactive, CHT block conf 38% and HEK293 CHT ctr inactive.
For NS(=O)(=O)c1ccc(NC(=O)Nc2ccc(S(N)(=O)=O)cc2)cc1 the results were CHT block -13, ANO1 activ inactive, TMEM16A inh inactive, CHT allo act inactive, CHT block conf inactive and HEK293 CHT ctr inactive.
Screening CN(Cc1ccccc1)C(=O)COC(=O)COc1ccc(C#N)cc1 returned CHT block -5.3, ANO1 activ inactive, TMEM16A inh inactive, CHT allo act inactive, CHT block conf 65% and HEK293 CHT ctr inactive.
Screening COc1ccc(C(CCNCc2ccc(N(C)C)cc2)c2ccccc2OC)cc1 (configuration not stated) returned CHT block inactive, ANO1 activ inactive, TMEM16A inh inactive and CHT allo act inactive.
Screening Cc1ccc(C(=O)NCC(=O)OCC(=O)c2c(N)n(C)c(=O)n(C)c2=O)cc1C returned ANO1 activ inactive.
Screening C/C(=N\NC1=NCCN1)c1ccccc1 returned CHT block -6.5, ANO1 activ inactive, TMEM16A inh inactive, CHT allo act inactive, CHT block conf 32% and HEK293 CHT ctr inactive.
For COc1cc2nc(CN3CCN(S(=O)(=O)c4ccccc4)CC3)[nH]c(=O)c2cc1OC the results were ANO1 activ inactive.
Screening O=C(CN1CC[n+]2c(-c3cccs3)csc21)c1ccc(-c2ccccc2)cc1 returned CHT block inactive, ANO1 activ inactive, TMEM16A inh inactive and CHT allo act inactive.
Screening CC(OC(=O)c1cc2sccc2n1C)C(=O)NC(C)(C)C (configuration not stated) returned CHT block -9.2, ANO1 activ inactive, TMEM16A inh inactive, CHT allo act inactive, CHT block conf 59% and HEK293 CHT ctr inactive.
Screening CCOC(=O)C1=C(CSc2nc3c(cc2C#N)CN(C)CC3)OC(N)=C(C#N)C1c1ccc(F)cc1 (configuration not stated) returned CHT block inactive, ANO1 activ inactive, TMEM16A inh inactive and CHT allo act inactive.
`CC1=NN(C(N)=S)C(=O)C1N=Nc1c(C)cc(C)cc1C` (configuration not stated) gave CHT block inactive, ANO1 activ inactive, TMEM16A inh inactive and CHT allo act inactive.
For COc1ccccc1C1=NOC(Cn2c(NCCCO)nc3c2c(=O)n(C)c(=O)n3C)C1 (configuration not stated) the results were CHT block inactive, ANO1 activ inactive, TMEM16A inh inactive and CHT allo act inactive.
Screening CCOC(=O)c1cnc(-n2nc(C)cc2C)nc1NCCO returned CHT block inactive, ANO1 activ inactive, TMEM16A inh inactive and CHT allo act inactive.
`Cc1ccc(NC(=O)CC2OC(=O)c3ccccc32)cc1S(=O)(=O)N1CCOCC1` (configuration not stated) gave ANO1 activ inactive.
For CCCn1c(=N)n(CC(O)COc2cccc(C)c2)c2ccccc21 (configuration not stated) the results were CHT block -5.3, ANO1 activ inactive, TMEM16A inh inactive, CHT allo act inactive, CHT block conf inactive and HEK293 CHT ctr inactive.
For COc1cccc(C2=NOC(C(=O)NCc3ccc(F)cc3)C2)c1 (configuration not stated) the results were CHT block -5.12, ANO1 activ inactive, TMEM16A inh inactive, CHT allo act inactive, CHT block conf 66.1% and HEK293 CHT ctr inactive.
`O=C(CCN1CCOCC1)c1ccc2c(c1)OCCO2` gave CHT block -5.2, ANO1 activ inactive, TMEM16A inh inactive, CHT allo act inactive, CHT block conf inactive and HEK293 CHT ctr inactive.
Screening O=C(O)c1cccc(CSc2ncn[nH]2)c1 returned CHT block -6.15, ANO1 activ inactive, TMEM16A inh inactive, CHT allo act inactive, CHT block conf inactive and HEK293 CHT ctr inactive.
Oc1ccc(Oc2ncc(Cl)cc2Cl)cc1 was read as CHT block -5.4, ANO1 activ inactive, TMEM16A inh inactive, CHT allo act inactive, CHT block conf 59% and HEK293 CHT ctr inactive.
O=C(CC1Sc2ccccc2NC1=O)NNc1cccc(Cl)c1Cl (configuration not stated) was read as ANO1 activ inactive.
Screening COc1ccc(C(=O)CSc2nnc(-c3ccco3)n2CC2CCCO2)cc1 (configuration not stated) returned CHT block inactive, ANO1 activ inactive, TMEM16A inh inactive and CHT allo act inactive.
Cc1ccc(Nc2nnc(-c3ccc(N4CCOCC4)c([N+](=O)[O-])c3)c3ccccc23)cc1 was read as CHT block -5.39, ANO1 activ inactive, TMEM16A inh inactive, CHT allo act inactive, CHT block conf 59.0% and HEK293 CHT ctr inactive.
`Cc1nnc(SC(C)C(=O)Nc2sc3c(c2C#N)CCCC3)[nH]c1=O` (configuration not stated) gave CHT block -5.2, ANO1 activ inactive, TMEM16A inh inactive, CHT allo act inactive, CHT block conf 65% and HEK293 CHT ctr inactive.
`Cc1cc(NCC2CCCCC2)nc2ccccc12` gave CHT block inactive, ANO1 activ inactive, TMEM16A inh inactive and CHT allo act inactive.
For OCc1ccccc1OCCOc1ccc(Cl)c2cccnc12 the results were CHT block -9.74, ANO1 activ inactive, TMEM16A inh inactive, CHT allo act inactive, CHT block conf 44.2% and HEK293 CHT ctr inactive.
Screening COc1ccc(CCN2C(=O)CSC2c2ccc(OC)c(OC)c2)cc1OC (configuration not stated) returned CHT block inactive, ANO1 activ inactive, TMEM16A inh inactive and CHT allo act inactive.
Screening O=C(OCc1nc2ccsc2c(=O)[nH]1)c1ccc(Cl)nc1 returned CHT block inactive, ANO1 activ inactive, TMEM16A inh inactive and CHT allo act inactive.
Screening O=C1NC(=S)NC(=O)C1=Cc1ccccc1C(=O)O returned ANO1 activ inactive.

High-throughput results: PubChem BioAssay, Johns Hopkins Ion Channel Center
